# Screening results: PubChem BioAssay, National Center for Advancing Translational Sciences (NCATS)
# Most compounds without a hit are left out; they make up all but 7.1% or so of the library.
# Lassa entry: Lassa virus entry inhibition; Lassa virus pseudotyped entry inhibition, cell-based qHTS; Potency, µM (series often up to 49.2 µM), for inactives: at the top dose activity change, negative = inhibition, hits mostly inhibitors; actives 4.1% (n = 18,000)
# MARV entry inh: Marburg virus entry inhibition; Potency, µM (doses to about 49.2 µM), for inactives: top-dose activity change, negative = inhibition, actives largely listed as inhibitors; actives 6.5% (n = 18,000); Marburg virus pseudotype entry/binding inhibition, cell-based
# Starred values were filed as active, the others as inactive; ? = inconclusive; . = no result shown; ! = not active in a repeat; [ ] = remark or other dose. Calls come from the whole dose curve; tested in HEK293 cells. % is set by controls: 0 for no effect and ±100 for the full control effect; potency is the fitted concentration of half-maximal effect.
SMILES,Lassa entry,MARV entry inh
Cc1ccc(CN2C=CCCS2(=O)=O)cc1,-9.4%,4.0%
CC(C)n1cnc2c(C(=O)N[C@H]3CN4CCC3CC4)cc(Cl)cc21,35.5µM*!,7.08µM*
COc1ccc2c(c1)[C@@]1(OCCC=C[C@@H]1C)C(=O)N2CC=C(C)CCC=C(C)C,23.1%[8.59 µM],-10.0%[8.59 µM]
CCCC=Cc1ccc(CN2C(CC(C)C)C(=O)N(Cc3cn(CCC4OCCO4)nn3)CCS2(=O)=O)cc1 (stereo not given),3.2%,?
COc1cc([C@@H]2c3cc4c(cc3C(O[C@@H]3O[C@@H]5CO[C@@H](C)O[C@H]5[C@H](O)[C@H]3O)C3COC(=O)[C@@H]32)OCO4)cc(OC)c1OP(=O)(O)O (stereo not given in full),3.16µM*,2.82µM*
C[C@@H](NS(=O)(=O)c1ccc(Br)cc1F)[C@H](O)c1ccccc1,12.2%,19.6%
COc1ccccc1-c1cncnc1NCc1cccc(C)c1,-4.8%,-17.0%
C#CCN1C(=O)CC[C@@]23C1=NC(C(=O)OC)=C(C(=O)OC)[C@@H]2N(Cc1ccccc1)c1ccccc13,-23.4%[8.59 µM],-20.3%[8.59 µM]
O=[S+]1([O-])N[C@@H]2Cc3ccccc3[C@@H]2Oc2cc(Br)ccc21,-16.4%,-15.1%
OCc1ccc(-c2nc(-c3ccc4c(c3)OCO4)c(-c3ccccn3)[nH]2)cc1,-25.4%,?
O=C1Nc2ccccc2C1=C1CCc2cc(O)ccc21,.,-21.1%
COC(=O)N[C@H](C(C(=O)OC)=C(C)NCc1ccccc1)c1ccccc1,.,-3.7%[8.59 µM]
Nc1nc(Cl)nc2c1ncn2C1OC(CO)C(O)C1F (stereo not given),2.51µM*,2.82µM*
Cc1noc(C)c1-c1nc(N2CCOCC2)c2ccccc2n1,-2.0%,4.6%
COc1ccc(OC)c(-c2ccccc2C=NNS(=O)(=O)c2ccc(C)cc2)c1,-3.7%[8.59 µM],?
CCC1OC(=O)C(C)[C@@H](O[C@H]2C[C@@](C)(OC)C(O)C(C)O2)C(C)[C@@H](O[C@@H]2OC(C)CC(N(C)C)C2O)[C@@](C)(O)CC(C)C2NC(COCCOC)O[C@H](C2C)[C@@]1(C)O (stereo not given in full),-6.7%,-16.2%
CC(CCC(=O)OC[C@H]1O[C@H](C#Cc2ccccc2)C=C[C@H]1Oc1ccc(C)cc1)=NO[C@H](C)c1cn([C@H](CO)Cc2ccccc2)nn1,.,2.3%[8.59 µM]
COc1ccc(-c2ccc3c(n2)CCCN3CC(O)CN2CCCc3nc(C)c(C)cc32)cc1 (stereo not given),11.9%[8.59 µM],53.1%[8.59 µM]
O=S(=O)(O)c1ccc2nc(-c3ccccc3)[nH]c2c1,?,-1.3%
C[C@@H]1O[C@H](O[C@H]2C[C@@H](O)[C@@]3(CO)[C@H]4[C@@H](O)C[C@]5(C)[C@@H](C6=CC(=O)OC6)CC[C@]5(O)[C@H]4CC[C@]3(O)C2)[C@@H](O)[C@H](O)[C@@H]1O,3.16µM*,?
COc1cc(OC)c2c(-c3cccc(-c4ccc(CO)cc4)c3)cc(=O)oc2c1,?,1µM*
O=C(CCCN1CCC(O)(c2ccc(Cl)cc2)CC1)c1ccc(F)cc1,?,12.6µM*
c1ccc2nc(N3CCNCC3)ccc2c1,-10.4%,31.6µM*!
CCN1C(=NCC(C)C)NC(c2cccc(F)c2)C(C(=O)OC)=C1C (stereo not given),10.1%[8.59 µM],-5.2%[8.59 µM]
O=C1NC(=O)c2c1c1c3ccccc3[nH]c1c1[nH]c3ccccc3c21,-16.5%,?
SMILES,Lassa entry,MARV entry inh
COC1C=CC23c4cc5c(cc4CN(CC2O)C3C1)OCO5 (stereo not given),7.08µM*,2.24µM*
COc1ccc(O[C@H]2C=C[C@@H](c3ccccc3)O[C@H]2COC(=O)CCC(C)=NOCC[C@@H]2C=C[C@H](OC(C)=O)[C@@H](COC(C)=O)O2)cc1,4.7%[8.59 µM],32.8%[8.59 µM]
CC1=CC[C@@H](COc2ccccc2)O[C@@]2(C1)C(=O)N(Cc1ccc(F)cc1)c1cccc(Br)c12,18.6%[8.59 µM],-10.4%[8.59 µM]
COc1cccc(C=NNc2ncnc3c2cnn3-c2cccc(OC)c2)c1,-44.9%,-18.9%
CC[C@H]1OC(=O)[C@H](C)[C@@H](O[C@H]2C[C@@](C)(OC)[C@@H](O)[C@H](C)O2)[C@H](C)[C@@H](O[C@@H]2O[C@H](C)C[C@H](N(C)C)[C@H]2O)[C@](C)(O)C[C@@H](C)[C@@H]2N[C@@H](COCCOC)O[C@@H]([C@H]2C)[C@]1(C)O,-1.4%,7.08µM*
CC(C)N1C(=O)[C@@H]2CSCCS(=O)(=O)N2C1=O,6.6%,17.2%
COc1cccc(-n2ncc3c(NN=Cc4ccncc4)ncnc32)c1,49.9%,-19.6%
COc1cc(O)c(C(=O)C=Cc2ccc3c(c2)OCO3)c(OC)c1,11.9%[8.59 µM],10.0%[8.59 µM]
COc1ccc2cc1Oc1ccc(cc1)C[C@H]1c3cc(c(OC)cc3CCN1C)Oc1c(OC)c(OC)cc3c1[C@@H](C2)N(C)CC3,?,2.24µM*
CCOC(=O)[C@H](CCc1ccccc1)N[C@H]1CCc2ccccc2N(CC(=O)O)C1=O,4.3%,14.1µM*!
CN1[C@@H](CC(=O)c2ccccc2)CCC[C@H]1C[C@H](O)c1ccccc1,?,28.2µM*
COc1cccc([C@@H]2Oc3ccc(Br)cc3C[C@@H]2OC(=O)N[S+](=O)([O-])c2ccc(C)cc2)c1,2.6%[8.59 µM],-4.0%[8.59 µM]
CC(=O)OC[C@H]1O[C@@H](n2ncc(=O)[nH]c2=O)[C@H](OC(C)=O)[C@@H]1OC(C)=O,1.58µM*,2µM*
COC(=O)C1(C(=O)OC)CC=CCc2ccccc2[C@H]1C[N+](=O)[O-],-7.8%[8.59 µM],3.3%[8.59 µM]
CCC=CCCC(OC(=O)c1ccc(Br)cc1)C1=CCCCC1=O (stereo not given),6.8%[8.59 µM],61.5%[8.59 µM]
COc1cc(OC)cc(-c2sc3ccccc3c(=O)c2I)c1,?,17.8µM*
CCN1C(=NCCc2cccnc2)NC(CCc2ccccc2)C(C(=O)OC)=C1C (stereo not given),29.2%[8.59 µM],38.2%[8.59 µM]
COc1cc(OC)c2c(-c3ccccc3)cc(=O)oc2c1C(CCN1CCOCC1)c1ccc2c(c1)OCO2 (stereo not given),?,10µM*
